Rows were chosen to be rich in hits. Some 3% of all compounds tested hit in one or more screens of this group.
SARS PLP yeast: inhibitors of SARS-CoV papain-like protease in yeast; S. cerevisiae expressing SARS-CoV PLpro, growth rescue; Potency, µM (titrated, usually from 32.9 µM), for the others: top-dose activity, positive = growth rescue, usual class: activators; actives 0.19% (n = 330,000); AID 485353; calls by dose curve; further: 0% is about no effect; nearly all actives have a fitted effect of over 55% in size
Sm TGR inh: blocks Schistosoma mansoni thioredoxin glutathione reductase; Q962Y6; purified TGR, DTNB reduction, TNB absorbance 405 nm; Potency, µM (series often up to 114 µM), without a hit: top-dose activity change, negative = inhibition, actives largely listed as inhibitors; actives 3% (n = 360,000); AID 485364; active means well fitted inhibition curve with a large enough effect; inconclusive means small, poorly fitted or top-dose-only effect; inactive means no such curve, though single readings can be large or run the other way; further: on the % scale 0 is the no-effect control and ±100 the full control effect; nearly all actives have a fitted effect of over 60% in size
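First, TGR (20 nM dispensed) and NADPH were mixed with compound. Second, a 15 min room-temperature incubation followed. Third, further NADPH and then DTNB were added to start the reaction. Finally, TNB absorbance was monitored kinetically.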
Active calls of the source: *; ? = inconclusive; nt = no result shown. Potency means the concentration at half of the fitted maximal effect.

SMILES	SARS PLP yeast	Sm TGR inh
COc1ccc(C(=O)N=c2sc3cc(Cl)ccc3n2C)cc1	nt	-4.1%
O=C(NC(=S)NCCc1ccc(Cl)cc1)c1ccco1	18.6%	?
CCCCCCCN1C/C=C\C(c2ccc(OC)cc2)N(Cc2ccc(F)cc2)C(=O)[C@H]1Cc1ccccc1 (some centres undefined)	-0.3%	-3.3%
Cc1ccc(S(=O)(=O)CCC(=O)N2CCN(c3ccc(Cl)cc3)CC2)cc1	2.3%	12.6µM*
C=CCNC(=O)c1ccccc1NC(=O)C1CC(=O)N(C(C)C)C1 (centres undefined)	3.4%	17.8µM*
O=S(=O)(c1ccc(-c2csc(=Nc3ccc(F)cc3)n2CCCCCCO)cc1)N1CCCC1	nt	-2.1%
Cc1ccc(CN2CCNC(=O)C2CC(=O)N(C)C2CCOCC2)cc1 (centres undefined)	4.8%	44.7µM*
Cc1ccc(CNC(=O)CSc2nc(=O)[nH]c3c2CCCC3)cc1	nt	7.4%
O=C(/C=C/c1ccoc1)c1ccccc1O	-26.1%	-25.1%
O=C(O)Cc1sc(-c2ccccc2Cl)nc1-c1ccccc1	0.7%	-3.3%
O=C(Nc1cccc2c1CCCC2)c1ccccc1Cl	15.1%	0.0%
Cc1ccccc1NC(=O)CSCn1nnc2c(=O)[nH]c(Cc3ccc(F)cc3)nc21	nt	-1.1%
COc1cccc(C2/C(=C(/O)c3ccc(C)cc3)C(=O)C(=O)N2Cc2ccco2)c1 (centres undefined)	-10.6%	-3.3%
Cc1c(Cl)cccc1NC(=O)Cn1c(CCC(=O)O)ccc1-c1ccc(Cl)cc1	2.6%	-8.4%
O=S(=O)(c1ccccc1)N1N=C(c2ccc(Cl)cc2)CC1c1ccco1 (centres undefined)	-1.4%	39.8µM*
CN1C(=O)C(=Cc2ccc(N3CCOCC3)o2)C(=O)N(C)C1=O	-2.4%	?
Cc1cc(C)nc(SCNC(=O)c2ccccc2)n1	27.9%	?
O=C(CCC1N=C2c3ccccc3N=C(SCc3ccc(Cl)cc3)N2C1=O)NCc1ccco1 (centres undefined)	3.1%	?
N#CCCCN1C(=O)C(O)(CC(=O)c2ccc3c(c2)OCCO3)c2ccccc21 (centres undefined)	-2.9%	1.6%
CCOc1ccc(NC(=O)Cn2cc(C(=O)c3ccc(F)cc3)c(=O)c3cc4c(cc32)OCO4)cc1	nt	-0.6%
O=C(CCS(=O)(=O)c1ccc(Br)s1)Nc1cc(C(F)(F)F)cc(C(F)(F)F)c1	nt	-9.8%
Cc1ccc2c(c1)C1CCCC3C1N2CC(=O)N3Cc1ccccc1 (centres undefined)	1.9%	50.1µM*
COc1ccc(C2C(C(C)=O)=C(C)Nc3ncnn32)cc1 (centres undefined)	-2.6%	35.5µM*
Cc1ccc(S(=O)(=O)N2CCC(c3nnc(-c4cccc(C)c4)o3)CC2)cc1	nt	0.0%
COc1ccc(-c2nc(CSCC(=O)N3CCN(c4ccc(F)cc4)CC3)c(C)o2)cc1	nt	-0.5%
SMILES	SARS PLP yeast	Sm TGR inh
O=C(CN1C(=O)NC2(CCCCC2)C1=O)N1CCN(S(=O)(=O)c2ccc(Cl)s2)CC1	-4.3%	-2.0%
CCOc1ccc(C2/C(=C(/O)c3ccc4c(c3)CC(C)O4)C(=O)C(=O)N2CCCn2ccnc2)cc1OCC (centres undefined)	?	89.1µM*
CCOC(=O)C1C(c2cccs2)NC(=O)N(C)C1(O)C(F)(F)F (centres undefined)	12.4%	-16.9%
Cn1cc(-c2cc3n(n2)CCC(=O)N3CCCC(=O)NCc2ccccc2Cl)c2ccccc21	nt	0.1%
Cn1nnc2c(NCc3ccccc3)ncnc21	nt	34.6%
CCCCNC(=O)CCCn1c(=O)c2ccccc2n(Cc2ccccc2C)c1=O	nt	-3.2%
CCOc1ccc(OCC)c(NC(=O)CC(C)n2nc(C)cc2C)c1 (centres undefined)	nt	52.4%
COc1ccc(C)cc1NC(=O)Nc1cccc(OCc2cc(=O)n3ccc(C)cc3n2)c1	nt	16.9%
Cc1ccc(CNC(=O)c2c(C)oc3nc(C)nc(N4CCOCC4)c23)cc1	nt	12.0%
CC(C)Oc1ccc(CNC(=O)C2CCCN(S(=O)(=O)c3ccc4c(ccn4C)c3)C2)cc1 (centres undefined)	nt	0.9%
CN1C(=O)C(Cc2ccc(OCc3ccccc3)cc2)C(=O)N(C)C1=O	1.0%	-1.6%
O=C1c2ccccc2C(O)(Cc2ccccc2)N1Cc1ccco1 (centres undefined)	15.5%	44.7µM*
Cc1cc(C)n2nc3nc(N4CCCCC4)nc(-c4ccco4)c3c2n1	-1.3%	1.41µM*
C=Cc1ccc(Cn2nc(-c3ccc(C)c(S(=O)(=O)N(CC)CC)c3)ccc2=O)cc1	nt	-0.2%
COc1cc(OC)c(N(C)C(=O)c2sc3nc4n(c(=O)c3c2C)CCCC4)cc1Cl	nt	31.6µM*
CC(=O)NN1C(=O)/C(=C\c2ccc(Br)o2)SC1=S	18.0%	25.1µM*
CN(C(=O)CC1C(=O)NCCN1Cc1c(F)cccc1Cl)C1CCOCC1 (centres undefined)	4.2%	50.1µM*
O=C(N/N=C/C=C/c1ccccc1)c1cccnc1	0.6%	-1.3%
Cc1ccc(CSC2=Nc3ccccc3C3=NC(CC(=O)NCc4ccco4)C(=O)N23)cc1 (centres undefined)	3.8%	35.5µM*
Cc1ccccc1N1CCN(Cc2cccc(C(=O)O)c2)CC1	4.6%	2.5%
Cc1ccc(CS(=O)(=O)c2ncc(Cl)c(C(=O)Nc3ccc(OC(F)F)cc3)n2)cc1	-4.8%	10µM*
O=C(O)c1ccc(-c2cccc([N+](=O)[O-])c2)o1	3.5%	35.5µM*
COc1ccc(CCNC(=O)CCCCCn2c(=O)[nH]c3cc(OC)c(OC)cc3c2=O)cc1OC	nt	-2.3%
COc1ccc(S(=O)(=O)NCC(c2cccs2)S(=O)(=O)c2ccccc2)cc1OC (centres undefined)	nt	1µM*
O=C(NCc1ccco1)c1ccccc1-c1nc(-c2ccc(F)cc2)no1	-0.2%	?
SMILES	SARS PLP yeast	Sm TGR inh
CCOC(=O)c1oc2ccccc2c1NC(=O)c1ccco1	2.8%	0.7%
CCOc1ccc(C2c3c(oc4ccc(C)cc4c3=O)C(=O)N2Cc2ccc3c(c2)OCO3)cc1OC (centres undefined)	nt	4.0%
O=C(CC1C(=O)NCCN1Cc1cccc(F)c1)NC1CCC1 (centres undefined)	0.2%	?
COC(=O)c1ccc(OC(=O)c2ccccn2)cc1	-10.2%	1.2%
COc1ccc(S(=O)(=O)NCCc2sc(-c3cccc(C)c3)nc2C)cc1	nt	5.7%
COC(=O)Cn1c(=O)c2cccn2c2ccc(F)cc21	nt	1.4%
CC1(C)CC(NC(=O)c2ccc(-c3ccc([N+](=O)[O-])cc3)o2)CC(C)(C)N1	3.0%	39.8µM*
COc1ccccc1NC(=O)C1=C(C)Nc2ncnn2C1c1ccc[nH]1 (centres undefined)	nt	39.8µM*
CC(C)C(NC(=O)/C(=C\c1ccco1)NC(=O)c1ccco1)C(=O)O (centres undefined)	7.1%	?
COc1cc(NC(=O)CN2C(=O)CN(C)C2=O)c(C)cc1[N+](=O)[O-]	-0.3%	-21.8%
O=C1CC(N2CCOCC2)C(=O)N1c1cc(Cl)cc(Cl)c1 (centres undefined)	-22.0%	35.5µM*
COCCCNC(=O)CCn1c(=O)c2ccccc2n(CC(=O)Nc2c(C)cc(C)cc2C)c1=O	nt	-1.6%
CCS(=O)(=O)Nc1cccc(C2=NN(S(=O)(=O)c3ccccc3)C(c3ccco3)C2)c1 (centres undefined)	3.9%	28.2µM*
COCCCNC(=O)CSc1nc(-c2cccc(F)c2)[nH]c1-c1ccccc1	nt	-7.4%
CC(C)(C)C1CCc2c(sc(NC(=O)CCC(=O)O)c2C(=O)Nc2ccccc2C(F)(F)F)C1 (centres undefined)	nt	-0.8%
Cn1cccc1C(=S)N1CCOCC1	1.2%	-0.4%
Cc1ccc(C2/C(=C(/O)c3ccc(Br)cc3)C(=O)C(=O)N2Cc2ccco2)o1 (centres undefined)	-9.4%	7.94µM*
COc1ccc(Cl)cc1NC(=O)CSc1ccc2nnc(CCNS(=O)(=O)c3ccccc3)n2n1	nt	-3.4%

Screens deposited in PubChem by National Center for Advancing Translational Sciences (NCATS).
